Experimental data: PubChem BioAssay AID1159580 (chemical genetic matrix, 2015)
The whole screen tested about 5,500 compounds, of which about 2,000 (36%) were called active. About 18% were inconclusive and are not listed. No stated cut-off is given here; in the data, active means normalized growth mostly below about 0.91 (no sharp cut-off); inconclusive means no clear call, values can overlap the other calls; inactive means mostly above about 0.92. This is one part of the list.

Test: chemical genetic growth profiling, strain panel (AID 1159580);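 further: tested at 20 µM; growth read once vehicle control cultures reached saturation at 30 °C; 1 = growth at the plate median or of vehicle wells; lower values mean less growth of the strain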
Conditions: growth OD

Measured: normalized growth

CC(C(=O)O)c1ccc2c(c1)[nH]c1ccc(Cl)cc12 (configuration not stated)
active: S. cerevisiae deletion strains, locus YLR113W, strain HOG1, hits give low values 0.248 | S. cerevisiae deletion strains, locus YNL183C, strain NPR1, hits give low values 0.507 | S. cerevisiae deletion strains, locus YNL250W, strain rad50, hits give low values 0.885 | S. cerevisiae deletion strains, locus YNL322C, strain KRE1 (second series), hits give low values 0.895 | S. cerevisiae deletion strains, locus YOR231W, strain MKK1, hits give low values 0.212 | S. cerevisiae deletion strains, locus YPL256C, strain CLN2, hits give low values 0.238
inactive: S. cerevisiae deletion strains, locus YJR075W, strain HOC1, hits give low values 1.01 | S. cerevisiae deletion strains, locus YKL009W, strain mrt4, hits give low values 0.975 | S. cerevisiae deletion strains, locus YKL068W, hits give low values 0.964 | S. cerevisiae deletion strains, locus YKL085W, strain MDH1 (second series), hits give low values 0.95 | S. cerevisiae deletion strains, locus YKL085W, strain MDH1, hits give low values 0.95 | S. cerevisiae deletion strains, locus YKL160W, strain elf1, hits give low values 0.941 | S. cerevisiae deletion strains, locus YKL190W, strain CNB1, hits give low values 1.01 | S. cerevisiae deletion strains, locus YKR001C, strain vps1, hits give low values 0.937 | S. cerevisiae deletion strains, locus YKR026C, strain gcn3, hits give low values 0.983 | S. cerevisiae deletion strains, locus YKR091W, strain srl3, hits give low values 0.988 | S. cerevisiae deletion strains, locus YLL001W, strain dnm1, hits give low values 1 | S. cerevisiae deletion strains, locus YLL026W, hits give low values 0.978 | S. cerevisiae deletion strains, locus YLL041C, strain sdh2, hits give low values 1 | S. cerevisiae deletion strains, locus YLR027C, strain aat2, hits give low values 0.992 | S. cerevisiae deletion strains, locus YLR039C, strain RIC1, hits give low values 0.977 | S. cerevisiae deletion strains, locus YLR058C, strain SHM2, hits give low values 1 | S. cerevisiae deletion strains, locus YLR102C, strain apc9, hits give low values 0.991 | S. cerevisiae deletion strains, locus YLR221C, strain rsa3, hits give low values 0.986 | S. cerevisiae deletion strains, locus YLR258W, strain gsy2, hits give low values 0.976 | S. cerevisiae deletion strains, locus YLR262C, strain YPT6 (second series), hits give low values 0.94 | S. cerevisiae deletion strains, locus YLR262C, strain YPT6, hits give low values 0.989 | S. cerevisiae deletion strains, locus YLR268W, strain sec22, hits give low values 0.992 | S. cerevisiae deletion strains, locus YLR320W, strain mms22, hits give low values 0.937 | S. cerevisiae deletion strains, locus YLR330W, strain CHS5, hits give low values 0.998 | S. cerevisiae deletion strains, locus YLR342W, strain FKS1 (second series), hits give low values 0.987 | S. cerevisiae deletion strains, locus YLR342W, strain FKS1, hits give low values 0.966 | S. cerevisiae deletion strains, locus YLR357W, strain rsc2, hits give low values 0.923 | S. cerevisiae deletion strains, locus YLR370C, strain arc18, hits give low values 0.972 | S. cerevisiae deletion strains, locus YLR371W, strain rom2, hits give low values 0.984 | S. cerevisiae deletion strains, locus YLR384C, strain iki3, hits give low values 0.964 | S. cerevisiae deletion strains, locus YLR418C, strain cdc73, hits give low values 0.962 | S. cerevisiae deletion strains, locus YML016C, strain PPZ1, hits give low values 1.01 | S. cerevisiae deletion strains, locus YML032C, strain rad52, hits give low values 0.965 | S. cerevisiae deletion strains, locus YML120C, strain ndi1, hits give low values 0.985 | S. cerevisiae deletion strains, locus YML124C, strain tub3, hits give low values 0.981 | S. cerevisiae deletion strains, locus YMR058W, strain fet3, hits give low values 1 | S. cerevisiae deletion strains, locus YMR078C, strain ctf18, hits give low values 0.983 | S. cerevisiae deletion strains, locus YMR125W, strain sto1, hits give low values 0.969 | S. cerevisiae deletion strains, locus YMR129W, hits give low values 0.995 | S. cerevisiae deletion strains, locus YMR205C, strain PFK2, hits give low values 0.962 | S. cerevisiae deletion strains, locus YMR223W, strain ubp8, hits give low values 0.975 | S. cerevisiae deletion strains, locus YMR231W, strain pep5, hits give low values 0.957 | S. cerevisiae deletion strains, locus YMR263W, strain SAP30, hits give low values 1.02 | S. cerevisiae deletion strains, locus YMR307W, strain GAS1, hits give low values 0.996 | S. cerevisiae deletion strains, locus YNL067W, strain RPL9B, hits give low values 1.03 | S. cerevisiae deletion strains, locus YNL071W, strain lat1, hits give low values 0.982 | S. cerevisiae deletion strains, locus YNL128W, strain TEP1, hits give low values 1 | S. cerevisiae deletion strains, locus YNL153C, strain GIM3, hits give low values 1.03 | S. cerevisiae deletion strains, locus YNL209W, strain ssb2, hits give low values 0.988 | S. cerevisiae deletion strains, locus YNL233W, strain BNI4, hits give low values 1.02 | S. cerevisiae deletion strains, locus YNL248C, strain rpa49, hits give low values 0.963 | S. cerevisiae deletion strains, locus YNL271C, strain bni1, hits give low values 0.942 | S. cerevisiae deletion strains, locus YNL298W, strain CLA4, hits give low values 0.91 | S. cerevisiae deletion strains, locus YNL307C, strain MCK1, hits give low values 0.963 | S. cerevisiae deletion strains, locus YNL322C, strain KRE1, hits give low values 1.01 | S. cerevisiae deletion strains, locus YNR049C, strain mso1, hits give low values 0.988 | S. cerevisiae deletion strains, locus YNR052C, strain pop2, hits give low values 0.97 | S. cerevisiae deletion strains, locus YOL006C, strain TOP1, hits give low values 1.07 | S. cerevisiae deletion strains, locus YOL012C, strain htz1 0.756 | S. cerevisiae deletion strains, locus YOL147C, strain pex11, hits give low values 0.974 | S. cerevisiae deletion strains, locus YOR001W, strain rrp6, hits give low values 1 | S. cerevisiae deletion strains, locus YOR061W, strain CKA2, hits give low values 1 | S. cerevisiae deletion strains, locus YOR069W, strain VPS5, hits give low values 1.01 | S. cerevisiae deletion strains, locus YOR070C, strain gyp1, hits give low values 0.981 | S. cerevisiae deletion strains, locus YOR080W, strain dia2, hits give low values 1 | S. cerevisiae deletion strains, locus YOR083W, strain WHI5, hits give low values 0.898 | S. cerevisiae deletion strains, locus YOR106W, strain vam3, hits give low values 0.925 | S. cerevisiae deletion strains, locus YOR136W, strain idh2, hits give low values 0.963 | S. cerevisiae deletion strains, locus YOR144C, strain elg1, hits give low values 0.98 | S. cerevisiae deletion strains, locus YOR184W, strain ser1, hits give low values 0.986 | S. cerevisiae deletion strains, locus YOR265W, strain rbl2, hits give low values 0.993 | S. cerevisiae deletion strains, locus YOR270C, strain vph1, hits give low values 0.999 | S. cerevisiae deletion strains, locus YOR290C, strain snf2, hits give low values 0.95 | S. cerevisiae deletion strains, locus YOR316C, strain cot1, hits give low values 0.989 | S. cerevisiae deletion strains, locus YPL051W, strain arl3, hits give low values 0.953 | S. cerevisiae deletion strains, locus YPL055C, strain LGE1, hits give low values 1.04 | S. cerevisiae deletion strains, locus YPL078C, strain atp4, hits give low values 0.946 | S. cerevisiae deletion strains, locus YPL106C, strain sse1, hits give low values 0.938 | S. cerevisiae deletion strains, locus YPL240C, strain hsp82, hits give low values 1 | S. cerevisiae deletion strains, locus YPL241C, strain CIN2, hits give low values 1.01 | S. cerevisiae deletion strains, locus YPR119W, strain clb2, hits give low values 0.993 | S. cerevisiae deletion strains, locus YPR141C, strain kar3, hits give low values 0.967 | S. cerevisiae deletion strains, locus YPR163C, strain tif3, hits give low values 0.981 | S. cerevisiae deletion strains, locus YPR167C, strain met16, hits give low values 0.995 | S. cerevisiae deletion strains, strain wtn01, hits give low values 0.998 | S. cerevisiae strains, strain wild type, hits give low values 0.995
